This passage reports growth results from PubChem BioAssay (NCI).

The structures appear in SMILES notation. About 83,000 compounds went through this panel and 20% of them were active in at least one assay; those are over-represented in the sample as a whole.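 Negative percent growth values reflect cell death: -40 means 40% of the cells present at the start died, and -100 means all died.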 Active and inactive are the calls of the source. Rule for the calls: active = growth percent below 10; inactive = the rest.

This assay concerns MDA-MB-468 breast. Description: NCI-60 one-dose screen, 48 h (100 = growth as untreated, 0 = no growth, -100 = all killed). The following applies: 10 µM unless noted.
With `CCOC(=O)C(CCC#N)(CCC#N)C(=O)OCC`, the growth is 99.9% (inactive). As for `CC1(C)CC[C@]23CC[C@]4(C)[C@H](CC[C@@H]5[C@@]6(C)CCCNC(C)(C)[C@@H]6CC[C@]54C)[C@H]2[C@H]1OC3`, the growth is -50.5% (active). For `CCCCn1c(=O)c2c(nc(NCCc3ccc(O)c(O)c3)n2CCC)n(CCCC)c1=O`, the growth was 82.2% (inactive).

As to `COc1ccc(/C=C(/C2=NCCN2)n2ccc3ccccc32)cc1`, the growth is 89.6% (inactive).
